Holding throughout (assay): NCI-60 one-dose screen, 48 h (100 = growth as untreated, 0 = no growth, -100 = all killed)
Common to all, as to details: 10 µM unless noted

For experiment [1], the system named is SK-MEL-2 melanoma.
For experiment [2], the system named is EKVX NSCLC.
Experiment [3] deals with SN12C renal.
Experiment [4] has as its system UO-31 renal.
The test system of experiment [5] is TK-10 renal.
In experiment [6] the test system is ACHN renal.
Experiment [7] concerns CAKI-1 renal.
Experiment [8] concerns A498 renal.
Experiment [9] concerns CCRF-CEM leukemia.
Experiment [10] has as its system MOLT-4 leukemia.

Molecules are shown by their SMILES. This is part of a sample that, as a whole, favours compounds with a hit. Of some 83,000 tested, about 20% had one in any assay.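 For each line, cells grew in 96-well plates with the test compound present at a single concentration for 48 hours.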 Unmarked numbers belong to inactive results. The source made the active and inactive calls. How the source made its calls: active means growth percent below 10; inactive means the rest.

With `COC(=O)CCCCCn1c2ccccc2c2c3c(c4c5ccccc5[nH]c4c21)C(=O)N(O)C3=O`, the growth in experiment [1] was 77.3%; in experiment [2], 75.3%; in experiment [3], 37.8%; in experiment [4] it was 11.8%; in experiment [5], 74.4%; in experiment [6], -18.5% (active). Further, the growth in [7] was -16.8% (active); in experiment [8], 62%; in experiment [9], 11.4%; in experiment [10] it was -15.6% (active).
Consider `CC(CNc1nc(Nc2ccc(Cl)c(Cl)c2)nc(C(Cl)(Cl)Cl)n1)N(C)C` (stereo not given), for which the growth in experiment [1] is -92.1% (active); in experiment [2], 18.5%; in experiment [3], 16.2%; in experiment [4], -3.58% (active); in [5] it was -61.7% (active); in [6], 6.79% (active). The growth is -19.1% (active) in [7], 22.8% in [8], -3.41% (active) in [9] and -49.4% (active) in experiment [10].
In the case of `Nc1c2c(nc3ccc(Cl)cc13)CC(c1ccccc1)CC2=O` (stereo not given), the growth in experiment [1] is 59%; in experiment [2] it was 40.3%; in experiment [3] it was 61.3%; in experiment [4], 57.8%; in [5], 79.6%; in [6] it was 47.9%. Further, the growth was 44.5% in experiment [7], 49.3% in experiment [8], 43.9% in experiment [9] and 51% in experiment [10].
On to `COC(=O)CNc1nc(N(C)O)nc(N(C)O)n1`, for which the growth was 113% in experiment [1]; 48.2% in experiment [2]; 49.8% in experiment [3]; 35.6% in experiment [4]; 49.6% in [5]; 23.8% in experiment [6]. The growth is 34.1% in experiment [7], 34.5% in experiment [8], 15.5% in experiment [9] and 25.9% in experiment [10].
On to `O=Cc1nc2ccccc2[nH]1`, for which the growth is 101% in [1]; 94.5% in [2]; 101% in experiment [3]; 75.9% in experiment [4]; 97% in experiment [5]; 106% in experiment [6]. Further, the growth was 93.2% in experiment [7], 105% in experiment [8], 99.8% in experiment [9] and 95.4% in [10].
On to `Nc1nc2c3ccncc3cc(-c3cccc(Cl)c3)c2c2cnccc12`, for which the growth was 59.1% in [1]; 62.2% in experiment [2]; 36.4% in [3]; 29.7% in experiment [4]; 32.3% in [5]; 26.6% in experiment [6]. Besides, the growth is 29.1% in experiment [7], -12% (active) in [8], 20% in experiment [9] and 3.17% (active) in experiment [10].
Take `O=C(O)c1cccc2c1-c1ccc(Cl)cc1C2`: the growth is 102% in [1]; 110% in experiment [2]; 105% in experiment [3]; 89.7% in experiment [4]; 103% in experiment [5]; 107% in experiment [6]. For the same compound, the growth was 86.5% in experiment [7], 96.8% in experiment [8], 99.5% in experiment [9] and 89.9% in experiment [10].
For `COc1cc2c(cc1-c1c(C)noc1C)ncc1nc(C3CC3)n([C@H](C)COC(F)F)c12`, the growth in experiment [1] was 74.1%; in experiment [2] it was 56.9%; in experiment [3] it was 71.4%; in experiment [4], 21.6%; in [5] it was 26.5%; in experiment [6], 40.6%. Besides, the growth in experiment [7] was 34.1%; in experiment [8] it was 0.499% (active); in [9], 52%; in [10] it was 42.2%.
Consider `N#Cc1cnc2cc(OC[C@@H](O)CO)c(NC(=O)C3CCCC3)cc2c1Nc1ccc(OCc2cccc(F)c2)c(Cl)c1`, for which the growth is -56.9% (active) in [1]; -36.8% (active) in experiment [2]; 13.8% in experiment [3]; 35.3% in experiment [4]; 29.5% in experiment [5]; 40.2% in experiment [6]. The growth in [7] was 59.4%; in experiment [8], 55.5%; in experiment [9], -26.8% (active); in experiment [10], 6.26% (active).
Turning to `COc1cccc(-c2nn(-c3ccccc3)cc2-c2ccnc(NCCNS(=O)(=O)c3ccccc3)c2)c1`, the growth in experiment [1] is 21%; in experiment [2] it was 47.2%; in experiment [3], 36.1%; in experiment [4] it was 14.5%; in experiment [5], 43.8%; in [6] it was 28.9%. Also, the growth in experiment [7] is 43.7%; in experiment [8], 47.7%; in experiment [9] it was 12.2%; in experiment [10] it was 12.8%.
For `CC(C)(C)c1nc(-c2ccc(O)c(O)c2)cs1`, the growth in experiment [1] was 93.3%; in experiment [2], 88.9%; in experiment [3], 59.5%; in experiment [4], 39.5%; in experiment [5], 89.2%; in [6] it was 50%. Further, the growth in experiment [7] was 54.8%; in [8], 104%; in experiment [9], 26.4%; in experiment [10], 44.1%.
With `COC(=O)[C@]12CC[C@@H](C)[C@H](C)[C@@H]1C1=CC(=O)[C@@H]3[C@@]4(C)C[C@@H](O)[C@H](O)[C@@]5(C)COC(=C45)C[C@@]3(C)[C@]1(C)CC2`, the growth was 33.6% in experiment [1]; 75.8% in [2]; 55% in experiment [3]; 65.8% in experiment [4]; 83.3% in experiment [5]; 69.5% in experiment [6]. The growth in experiment [7] is 71.1%; in experiment [8], 37.5%; in [9] it was 59.7%; in experiment [10] it was 24.6%.
Consider `CCN1CCN(C(=O)[C@@]2(C)CC[C@]3(C)CC[C@]4(C)C(=CC(=O)[C@@H]5[C@@]6(C)CC[C@H](OCCC#N)C(C)(C)[C@@H]6CC[C@]54C)[C@@H]3C2)CC1`, for which the growth in experiment [1] was 93.5%; in [2], 85.7%; in experiment [3] it was 83.1%; in [4], 69.8%; in [5], 93.4%; in experiment [6] it was 98.3%. Moreover, the growth in experiment [7] was 80.2%; in experiment [8] it was 101%; in [9], 63.4%; in experiment [10], 62.8%.
In the case of `N#Cc1c(-c2ccco2)nc2c(c(-c3ccccc3)nn2-c2ccccc2)c1-c1ccc(O)cc1`, the growth in experiment [1] is 70.4%; in [2], 56.4%; in experiment [3], 82.4%; in experiment [4], 92%; in experiment [5] it was 89.2%; in experiment [6] it was 72.4%. For the same compound, the growth in experiment [7] was 58.9%; in [8], 90.9%; in [9], 41.5%; in experiment [10], 9.84% (active).
Take `CC(=O)c1c(C)[nH]c(-c2nc3ccc(N4CCN(C)CC4)cc3[nH]2)c1-c1ccc(OCC2CCOCC2)cc1`: the growth is 53.3% in experiment [1]; 35.6% in experiment [2]; 39.9% in [3]; 6.97% (active) in experiment [4]; -5.8% (active) in [5]; 19.2% in experiment [6]. In addition, the growth in [7] is 12.4%; in [8], 30.8%; in experiment [9] it was 30.9%; in experiment [10] it was 47.5%.
`N=C(N)c1ccc(-c2ccc(-c3cc(F)cc(F)c3)o2)nc1`: the growth was 106% in [1]; 90.4% in [2]; 86.9% in [3]; 69.8% in experiment [4]; 124% in experiment [5]; 90% in [6]. The growth in [7] is 78.5%; in [8] it was 90.3%; in experiment [9], -35.6% (active); in experiment [10], 73.8%.
Take `COc1ccc(-n2c(/C=C/c3ccc(O)c(OC)c3)cc(/C=C/c3ccc(O)c(OC)c3)nc2=O)cc1`: the growth in [1] is 84.9%; in experiment [2] it was 56.7%; in experiment [3], 66.6%; in experiment [4] it was 47.8%; in experiment [5] it was 104%; in experiment [6], 69.5%. The growth in [7] was 87.4%; in experiment [8], 113%; in [9], 15.2%; in [10], 17.2%.
Turning to `COc1cc(-c2c(C#N)c(-c3cccs3)nc3c2c(-c2ccccc2)nn3-c2ccccc2)ccc1O`, the growth is 81% in [1]; 79.9% in experiment [2]; 89.2% in experiment [3]; 89.1% in experiment [4]; 101% in experiment [5]; 86.1% in [6]. Also, the growth in [7] was 66.6%; in experiment [8], 106%; in [9], 83.2%; in experiment [10], 59.9%.
For the compound `O=S(=O)(NCCCNc1cc(-c2cn(-c3ccccc3)nc2-c2cccc(O)c2)ccn1)c1ccc(F)cc1`, the growth was 44.7% in experiment [1]; 51.2% in experiment [2]; 47.3% in experiment [3]; 21.9% in experiment [4]; 50.6% in experiment [5]; 32.8% in experiment [6]. For the same compound, the growth was 41.4% in experiment [7], 34.3% in experiment [8], 19.4% in experiment [9] and 18.8% in experiment [10].
Consider `CCN1CCN(C(=O)[C@]23CCC(C)(C)C[C@@H]2C2=CC[C@@H]4[C@@]5(C)C/C(=C/c6ccncc6)C(=O)C(C)(C)[C@@H]5CC[C@@]4(C)[C@]2(C)CC3)CC1`, for which the growth was -30.8% (active) in experiment [1]; 15.3% in [2]; -70.1% (active) in [3]; -92.7% (active) in experiment [4]; 32.3% in experiment [5]; 3.29% (active) in [6]. Further, the growth in experiment [7] is 23.2%; in experiment [8], -22.6% (active); in [9], 3.73% (active); in experiment [10] it was -12.2% (active).
With `Cn1cc(-c2csc(-c3c[nH]c4ccccc34)n2)c2cccnc21`, the growth in experiment [1] is 38.2%; in [2], 42.5%; in experiment [3], 46.5%; in experiment [4], 57.2%; in experiment [5], 48%; in experiment [6] it was 51.8%. In addition, the growth in experiment [7] is 15.7%; in [8], 13.5%; in [9] it was 20.4%; in experiment [10] it was 44.4%.
For `OCC(CO)(CCl)CCl`, the growth in experiment [1] is 87.8%; in [2], 104%; in [3] it was 98.3%; in [4], 104%; in experiment [5], 95%; in experiment [6] it was 104%. Moreover, the growth in experiment [7] was 95%; in [8] it was 111%; in experiment [9] it was 90.4%; in experiment [10], 91.1%.
Consider `O=C(O)c1cccc2c1C(=O)N(c1ccc3c(c1)Cc1ccccc1-3)C2=O`, for which the growth in experiment [1] is 99%; in experiment [2], 111%; in [3], 111%; in experiment [4], 85.6%; in experiment [5], 100%; in experiment [6], 113%. Further, the growth in experiment [7] was 109%; in experiment [8], 104%; in [9] it was 104%; in experiment [10] it was 101%.
As for `CC(=O)O[C@H]1CC[C@]2(C)[C@H]3CC=C4[C@@H]5[C@H](C)[C@@H](C)CC[C@]5(C(=O)NCCNCCNCCN)CC[C@@]4(C)[C@]3(C)CC[C@H]2C1(C)C`, the growth in [1] was 105%; in experiment [2], 72.6%; in experiment [3], 78.3%; in experiment [4], 63.5%; in [5], 101%; in experiment [6], 91.5%. The growth in experiment [7] was 55.8%; in [8] it was 95.4%; in [9], 62.1%; in experiment [10], 49.9%.
For `O=C1OC(c2ccc(Cl)c(Cl)c2)=C/C1=C/c1cccc([N+](=O)[O-])c1`, the growth in experiment [1] is 102%; in experiment [2] it was 91.8%; in [3], 93%; in [4], 68%; in [5] it was 179%; in [6], 100%. In addition, the growth is 91.3% in experiment [7], 101% in experiment [8], 103% in experiment [9] and 103% in experiment [10].
Consider `C/C(=N\NC(=O)C(C)SC(C)C(=O)N/N=C(\C)c1cccnc1)c1cccnc1` (stereo not given), for which the growth in [1] is 93.8%; in experiment [2], 100%; in experiment [3], 106%; in experiment [4] it was 81%; in experiment [5], 106%; in [6] it was 106%. Besides, the growth is 97.7% in experiment [7], 88.2% in experiment [8], 99.4% in experiment [9] and 86.7% in experiment [10].

The record behind these values is PubChem BioAssay (NCI).
